# Compounds with a hit are over-represented: about 6.6% of the library has one in this group of screens.
# Anthrax LF prot = Bacillus anthracis LF protease inhibitors, primary screen, biochemical, multiplex microsphere, MLPCN library; Lethal factor (Bacillus anthracis), P15917; multiplex microsphere protease cleavage assay; inhibition, % at 10 µM; 360,000 compounds, 0.12% hits; AID 588501, 2011; in the data active = inhibition above about 30%; inconclusive = no clear call, values can overlap the other calls; also: plate controls were buffer without enzyme for full effect and enzyme alone for no effect
# Target sequence (P15917 whole entry, looked up): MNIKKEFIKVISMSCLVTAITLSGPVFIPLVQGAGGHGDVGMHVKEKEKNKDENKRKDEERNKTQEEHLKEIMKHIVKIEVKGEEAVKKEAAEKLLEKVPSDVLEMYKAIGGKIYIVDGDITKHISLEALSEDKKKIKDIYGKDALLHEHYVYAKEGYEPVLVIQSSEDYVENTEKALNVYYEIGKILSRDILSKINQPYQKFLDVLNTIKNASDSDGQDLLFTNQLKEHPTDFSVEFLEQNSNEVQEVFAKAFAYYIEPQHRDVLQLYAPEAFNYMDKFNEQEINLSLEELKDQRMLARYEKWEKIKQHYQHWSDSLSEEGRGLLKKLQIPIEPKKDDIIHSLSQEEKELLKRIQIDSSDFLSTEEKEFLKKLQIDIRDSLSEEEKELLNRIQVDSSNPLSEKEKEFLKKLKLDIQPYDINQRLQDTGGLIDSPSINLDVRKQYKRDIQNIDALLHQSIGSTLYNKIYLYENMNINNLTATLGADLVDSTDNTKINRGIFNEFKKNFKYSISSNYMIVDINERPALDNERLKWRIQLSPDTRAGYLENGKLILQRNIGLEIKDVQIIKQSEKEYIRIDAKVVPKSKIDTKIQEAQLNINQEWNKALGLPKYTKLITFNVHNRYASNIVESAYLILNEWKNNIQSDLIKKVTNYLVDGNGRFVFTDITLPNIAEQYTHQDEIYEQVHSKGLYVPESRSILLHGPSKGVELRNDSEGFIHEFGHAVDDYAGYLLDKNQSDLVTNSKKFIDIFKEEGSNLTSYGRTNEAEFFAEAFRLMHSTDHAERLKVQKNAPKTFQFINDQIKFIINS
# Mtb FBA inh = Mtb FBA enzyme inhibitors, primary screen, biochemical, fluorescence, strain H37Rv | purified M. tuberculosis FBA, fluorescence read-out | inhibition, % at 1 µM | Fructose-bisphosphate aldolase (Mycobacterium tuberculosis (strain ATCC 25618 / H37Rv)), … | 360,000 compounds, 2.3% hits;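 also: 0% = vehicle and 100% = reference inhibitor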
# BoNT-A LC inh2 = BoNT/A light chain protease inhibitors, primary screen, biochemical, flow cytometry, MLPCN library; Botulinum neurotoxin type A light chain protease (Clostridium botulinum A str. ATCC 3502); multiplex microsphere protease substrate cleavage; inhibition, % at 10 µM; 360,000 compounds, 0.17% hits; AID 588499, 2011; in the data active = inhibition above about 30%; inconclusive = no clear call, values can overlap the other calls; also: plate controls were buffer without enzyme for full effect and enzyme alone for no effect
# BoNT F protease = BoNT/F light chain protease inhibitors, primary screen, biochemical, flow cytometry, MLPCN library. Multiplex microsphere protease cleavage assay. inhibition, % at 10 µM. 360,000 compounds, 0.22% hits; in the data active = inhibition above about 35%, passing the limit was not always enough; inconclusive = no clear call, values can overlap the other calls; also: plate controls were buffer without enzyme for full effect and enzyme alone for no effect
# Autofluor counter = counter-screen for toxin protease inhibitors: compound fluorescence; compound autofluorescence counterscreen, microsphere flow cytometry; stronger effect = higher value; fluorescence intensity (test concentration not listed); 360,000 compounds, 3.1% hits; AID 624483; in the data active = fluorescence intensity above about 16000; inconclusive = no clear call, values can overlap the other calls
# GDH-TPI counter-1 = GDH-TPI coupling enzyme inhibitors, primary screen, artefact control for M. tuberculosis FBA inhibitor project, biochemical, absorbance, full deck; GDH-TPI coupled enzyme counterscreen, NADH absorbance; inhibition, % at 4.8 µM; 360,000 compounds, 1.2% hits; AID 588335, 2011; in the data active = inhibition above about 30%;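 also: 0% = DMSO wells and 100% = wells lacking the enzyme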
# Mtb FBA inh conf = M. tuberculosis aldolase blockers, biochemical, fluorescence, strain H37Rv, confirmation. purified M. tuberculosis FBA, fluorescence read-out. 5,600 compounds, 78% hits. AID 651616, 2012. shares compounds with Mtb FBA inh. inhibition, % at 1 µM;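 also: 0% = vehicle wells and 100% = reference inhibitor wells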
# GDH-TPI counter-2 = GDH-TPI coupling enzyme inhibitors, artefact control for M. tuberculosis FBA inhibitor project, biochemical, fluorescence, high throughput; 5,600 compounds, 81% hits; shares compounds with Mtb FBA inh; AID 652141, 2013; inhibition, % at 1 µM; GDH-TPI coupled enzyme counterscreen; in the data active = inhibition above about 10%
# GDH-TPI DR = GDH-TPI coupling enzyme inhibitors, dose response, artefact control for M. tuberculosis FBA inhibitor project, biochemical, fluorescence, IC50 | 170 compounds, 79% hits | shares compounds with Mtb FBA inh | GDH-TPI coupled enzyme assay, artifact counterscreen | IC50, µM; call rule not given here
# Active calls of the source: *; ? = inconclusive; · = not tested or not shown; + = active, no number. Rule as the data show it, unless noted: active = inhibition above about 27%; inactive = the rest.
SMILES,Anthrax LF prot,Mtb FBA inh,BoNT-A LC inh2,BoNT F protease,Autofluor counter,GDH-TPI counter-1,Mtb FBA inh conf,GDH-TPI counter-2,others
CCOC(=O)c1ccc(N2C(=O)CC(N3CCC(O)(c4ccc(Br)cc4)CC3)C2=O)cc1 (configuration not stated),-2,0,0,-10,2627,8,·,·,
CCOC(=O)N1CCN(C(=O)C(=O)Nc2sc3c(c2C(=O)O)CC(C)(C)OC3)CC1,-2,0,0,0,5984,28,·,·,
Cc1ccc(C)c(S(=O)(=O)N2CCN(C(=O)c3cccn3C)CC2)c1,3,2,-1,-10,4555,2,·,·,
O=C(Nc1ccc(N2CCN(C(=O)c3ccccc3)CC2)cc1)c1ccc(Br)o1,-2,-2,0,-12,2990,2,·,·,
O=C(CCN1C(=O)c2cccc([N+](=O)[O-])c2C1=O)Nc1nccs1,3,2,0,-2,4129,-3,·,·,
O=C(N/N=C/c1ccc2cccnc2c1)c1nc2ccccc2c(=O)[nH]1,-8,2,-4,-12,6015,21,·,·,
Cn1cccc1Cc1nnc(SCC(=O)NCc2ccccc2)n1-c1ccc(F)cc1,-7,-2,0,-2,5706,1,·,·,
O=C(Nc1cccnc1Cl)c1cc2ccccc2o1,-6,-2,-2,-2,3420,-1,·,·,
Cc1ccc(S(=O)(=O)N2CCN(C(=O)Cn3c(=O)cnc4ccccc43)CC2)cc1,-4,6,0,2,4543,3,·,·,
Fc1ccc(-c2ccnc3nc(-n4cccc4)nn23)cc1,-1,-6,1,4,9565,3,·,·,
COc1ccc(OC)c(/C=N/NC(=O)CCc2ccc(O)c(O)c2)c1,0,43*,0,-2,2163,5,127*,99*,
CCc1nnc(NC(=O)c2sc3nc4c(cc3c2N)CCCCCC4)s1,0,61*,1,-8,2088,13,7,-7,
CCS(=O)(=O)Nc1c(C(=O)O)[nH]c2ccccc12,-3,46*,-1,-6,5665,-3,76*,63*,
c1ccc(OCCSc2nnc3sc4ccccc4n23)cc1,0,2,0,-3,12613,0,·,·,
COc1ccc([N+](=O)[O-])cc1N(CC(=O)NCCC1=CCCCC1)S(C)(=O)=O,0,-1,0,0,2165,-1,·,·,
COc1cccc(/C=C/C(=O)OCC(=O)Nc2cccc(S(=O)(=O)NC3=NCCCCC3)c2)c1,-5,36*,0,-9,3497,0,0,-10,
COC(=O)c1cn(NC(=O)Cc2ccccc2Br)c(=O)c2ccccc12,0,0,-1,-3,4107,3,·,·,
O=c1[nH]c2ccc(Cl)cc2c(O)c1Cc1ccccc1,-6,35*,0,-3,4397,12,+,193*,
COc1ccc2oc(=O)c(C(=O)NCc3cccnc3)cc2c1,-9,44*,-1,-10,3058,4,-4,-5,
Cc1cccn2c(=O)c3cc(C(=O)NC4CCCC4)c(=N)n(C4CCCCC4)c3nc12,4,67*,0,10,6272,6,14,3,GDH-TPI DR=0.77*
Clc1ccccc1-c1cccc2nccn12,4,35*,0,6,4137,-5,0,-5,
Cc1cccn2c(=O)c3cc(C(=O)NCCN4CCOCC4)c(=N)n(CCc4ccccc4)c3nc12,0,102*,0,-3,3146,13,58*,55*,
CC(=O)c1ccc(-c2ccc(C(=O)N(C)Cc3nc4ccccc4c(=O)[nH]3)o2)cc1,2,89*,3,5,5238,17,4,-4,
O=S(=O)(/N=C(\Sc1ccccc1)c1ccccc1)c1ccc(Cl)cc1,-5,2,-1,-19,12569,11,·,·,
COc1ccc(-c2c(C#N)c(N)nc3c2CCC3)cc1,-3,53*,0,-4,4268,2,136*,93*,
SMILES,Anthrax LF prot,Mtb FBA inh,BoNT-A LC inh2,BoNT F protease,Autofluor counter,GDH-TPI counter-1,Mtb FBA inh conf,GDH-TPI counter-2,others
CCOCCOC(=O)CCSc1n[nH]c(=O)[nH]c1=O,0,4,0,1,5143,6,·,·,
CCOC(=O)/C(=C/c1ccccc1)NC(=O)c1ccco1,-1,1,0,-5,1954,0,·,·,
CC1CCCCN1CCNC(=O)c1cnn2ccccc12 (configuration not stated),4,40*,0,-1,6207,16,23,14*,
Cc1ccc(CNc2oc(-c3ccco3)nc2C#N)cc1,0,54*,-1,-8,11550,16,3,4,
Cc1ccc(-c2nnc3c(C(F)(F)F)nc4ccccc4n23)cc1,0,60*,0,-12,2384,-1,+,+,
Cn1cc(CNC(=O)/C=C/c2ccc(Cl)cc2)cn1,-6,-1,-1,-19,9819,3,·,·,
Cc1ccc(-c2cnc(-c3ccccc3C(=O)O)o2)cc1,15,70*,-5,-5,3602,0,11,-3,GDH-TPI DR=1.6*
CCOc1ccc(NC(=O)CCC(=O)N/N=C2\CCCc3ccccc32)cc1,1,0,0,-4,5619,4,·,·,
COc1ccc(-c2cc(C(F)F)n3ncc(C(=O)NCC4CCCO4)c3n2)cc1 (configuration not stated),6,29*,1,4,2583,26,96*,76*,
COc1ccc(-c2oc3ccccc3c2C(=O)OCc2ccc(O)cc2)cc1,-3,74*,0,-7,3609,12,60*,64*,
COc1ccc(OCCC(=O)OCC(=O)NCc2ccccc2OC)cc1,4,-3,2,2,4876,0,·,·,
CCN(CC)C(=O)c1ccc2nc(-c3ccccc3)c(-c3ccccc3)nc2c1,2,48*,0,1,2554,12,49*,40*,
COc1cc(-c2nc(CCNC(=O)c3ccco3)cs2)cc(OC)c1OC,-1,37*,1,-3,5811,-1,139*,112*,
COc1ccc2c3c(c(=O)oc2c1OCC(=O)O)CCCC3,-1,24,0,-6,2562,1,·,·,

# Screening data from PubChem.
